Screening data as filed in PubChem BioAssay.
Rows were chosen to be rich in hits. Some 2% of all compounds tested hit in one or more screens of this group.
LEDGF integ inh = blocks HIV-1 LEDGF/p75-dependent DNA integration | inhibition, % at 3.7 µM | 370,000 tested, 0.64% active | AID 743269 | TR-FRET IN-LEDGF/p75 DNA integration, Eu/Cy5;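 active = inhibition above the screen-wide mean plus 3 SD, cut at about 13% in these data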;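 note: signal is the Cy5 over europium emission ratio at 671 and 618 nm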
UHRF1 MBD2 ctr = blocks human UHRF1 binding to methylated DNA | inhibition, % at 4.4 µM | 370,000 tested, 0.75% active | UHRF1 binding to methylated oligo, TR-FRET | Q96T88; in the data active = inhibition above about 21%;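 note: UHRF1 SRA domain binding a hemimethylated CpG hairpin DNA probe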
MBD2 inh = MBD2-methylated oligo binding inhibition. TR-FRET, MBD2 binding to methylated oligonucleotide. 370,000 tested, 0.31% active. inhibition, % at 4.4 µM; in the data active = inhibition above about 13%
Rin1-Abl PPI inh = human Rin1-Abl interaction inhibition | P00519+Q13671 | TR-FRET Rin1/Abl binding, biochemical | AID 588664 | 360,000 tested, 0.4% active | inhibition, % at 7.35 µM; in the data active = inhibition above about 5%, passing the limit was not always enough
TCR-CD3 inh = human TCR-CD3 binding inhibition; inhibition, % at 9.4 µM; 360,000 tested, 0.37% active; TAMRA-labeled TCR probe fluorescence, biochemical; in the data active = inhibition above about 19%;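 note: recombinant mutant TCR 2C K166C tagged with TAMRA read by polarization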
Each line names hits and unclear results; the compound was inactive in the other large screens.

COc1ccccc1C(=O)NC(=O)CSc1nncn1C(C)C	none
CCN(CCNCC(O)COCc1ccc(Cl)cc1)c1cccc(C)c1 (stereo not drawn)	UHRF1 MBD2 ctr 29
O=C(Nc1ccccc1F)c1ccn[nH]1	UHRF1 MBD2 ctr 75
C[C@H](CO)N1C[C@H](C)[C@@H](CN(C)S(C)(=O)=O)Oc2ccc(NS(=O)(=O)c3ccccc3)cc2C1=O	none
Cc1cc(C)c(-c2c(O)c3cccnc3n(C)c2=O)c(C)c1	UHRF1 MBD2 ctr 29
C=C(C)c1cccc(C(C)(C)NC(=O)N2CCCCC2CC)c1 (stereo not drawn)	UHRF1 MBD2 ctr 22
O=C(CCS(=O)(=O)Cc1ccccc1)Nc1nc2c(s1)CCCC2	LEDGF integ inh 33
N/C(=N\N=Cc1ccc2c(c1)OCO2)NN=Cc1ccc2c(c1)OCO2	LEDGF integ inh 43
O=C(NCCSc1c[nH]c2ccccc12)c1ccc(Br)o1	none
O=C(O)c1ccc(N/N=C/C=C/c2ccccc2)cc1	UHRF1 MBD2 ctr 21
CCCCOCCCNC(=O)C[C@@H]1C[C@@]2(C(=O)OCC)CCC=C2N(Cc2cccc3ccccc23)C1=O	none (no result: Rin1-Abl PPI inh)
O=C(OCCCc1cc2ccccc2c(=O)o1)c1ccc2c(c1)OCO2	none
Cc1ccc(NC(=O)[C@H](Cc2ccccc2)NC(=O)[C@@H]2Cc3ccccc3CN2)c(C)c1	UHRF1 MBD2 ctr 27
Cc1cccc(NC(=O)COc2ccc3oc4c(c3c2)CCCC4)n1	UHRF1 MBD2 ctr 73
CCOc1ccc(N2CC(C(=O)Nc3nnc(CC)s3)CC2=O)cc1 (stereo not drawn)	none
Cn1c(-c2ccc3c(c2)OCO3)cnc1NCc1ccccc1Cl	UHRF1 MBD2 ctr 48
Cc1cc(C(=O)COC(=O)c2cccc(O)c2)c(C)n1C1CC1	UHRF1 MBD2 ctr 27
N=C1C(c2nc3ccccc3s2)=C(O)CN1NC(=O)c1ccco1	UHRF1 MBD2 ctr 39
NS(=O)(=O)c1ccc(NC(=S)Nc2ccn(Cc3cccc4ccccc34)n2)cc1	none
CC(NC(=O)COc1ccccc1-c1ccccc1)c1ccccc1 (stereo not drawn)	none
Cc1ccc(S(=O)(=O)N(CC(=O)NN=C2CCN(C)CC2)c2ccc(C(C)C)cc2)cc1	UHRF1 MBD2 ctr 34
CC12COC3(P(=O)(c4ccccc4)c4ccccc4)CC1CCC23CP(=O)(c1ccccc1)c1ccccc1 (stereo not drawn)	UHRF1 MBD2 ctr 22
Cc1cc(C)c2sc(NNC(=O)c3ccc(S(=O)(=O)N4CCc5ccccc5C4)cc3)nc2c1	LEDGF integ inh 19
Clc1cccc(Cl)c1CNCCCSc1ncccn1	none
CC(C)Cn1c(N)c(C(=O)CSc2nnc(-c3ccco3)n2C)c(=O)n(C)c1=O	UHRF1 MBD2 ctr 33
O=C(c1ccc(F)cc1)C1CCN(C(=O)c2ccncc2)CC1	UHRF1 MBD2 ctr 80
O=C(NC1CCCC1)c1ccccc1OCc1ccccc1	UHRF1 MBD2 ctr 39
O=C(Cc1ccc(Cl)cc1Cl)NCc1cccnc1	UHRF1 MBD2 ctr 21
COc1ccc(N=Cc2c(O)n(-c3cccc(C)n3)c(=O)c3ccccc23)c(OC)c1	none
O=C(c1ccccc1)c1c(-c2ccccc2)[nH]n(-c2ccccc2)c(=O)c1=O	none
COc1cc(CC2COC(c3ccc(O)c(OC)c3)C2COC(C)=O)ccc1O (stereo not drawn)	LEDGF integ inh 14, TCR-CD3 inh 23
COCC(=O)Nc1c(C(=O)Nc2ccc3c(c2)OCO3)oc2ccccc12	UHRF1 MBD2 ctr 51
CCN(Cc1ccccc1)S(=O)(=O)c1c(C)n(C)c(=O)n(C)c1=O	none
O=C(NC1CCCC1)c1cccc(S(=O)(=O)N2CCCC2)c1	none
O=C(Nc1cccc(NC(=O)c2cccs2)c1)c1ccco1	none
COc1ccc(CNC(=O)c2sc(=O)n(Cc3ccccc3OC)c2C)cc1	none
O=C1CCC(C(=O)OCC(=O)Nc2ccc(SC(F)F)cc2)=NN1	none
S=C(Nc1ccc2nccnc2c1)N1CCOCC1	none
CCCNC(=O)Cn1nc(C)n2c(cc3cc(F)ccc32)c1=O	none
COc1ccc(-c2nc3ccc(C)cn3c2Cc2ccsc2)cc1OC	UHRF1 MBD2 ctr 22
